The values below are quoted from earlier work in PubChem BioAssay AID977608.

As a reminder, the IC50 is the concentration that inhibits the measured activity by half.

The whole screen tested about 4,300 compounds, of which about 4,300 (100%) were called active. Cut-off not given; nearly all actives show IC50 up to about 1400 µM. The set was probably picked from earlier hits. The list shows a part of the results.

The data set in a line: literature IC50 values for PDB complexes, PDB-derived complexes (AID 977608). The conditions noted are these: PDB protein-ligand complexes.

`C/C(=N\O)c1ccc(O)cc1O`: the IC50 (protein: SERINE/THREONINE-PROTEIN KINASE CHK2, PDB entry 4bdb) is 85.6 µM (active).

`COc1ccc(C[C@H](NC(=O)[C@@H](C)NC(=O)CN2CCOCC2)C(=O)N[C@@H](CC2CCCCC2)[C@@H](O)[C@H](C)CO)cc1`: the IC50 (protein: yCP, PDB entry 4qls) is 0.036 µM (active).

In the case of `COc1ccc(C[C@H](NC(=O)[C@H](C)NC(=O)CN2CCOCC2)C(=O)N[C@@H](CC2CCCCC2)[C@@H](O)[C@H](C)CO)cc1`, the IC50 (protein: yCP, PDB entry 4qlq) was 0.0066 µM (active).

As to `O=C(COc1ccccc1[P+](O)(O)O)NC1CCCC1`, under “protein: 14-3-3 protein sigma, PDB entry 4dhn”, the IC50 was 128 µM (active).

As to `O=C(COc1ccccc1[P+](O)(O)O)NC1CCCCC1`, the IC50 (protein: 14-3-3 protein sigma, PDB entry 4dht) is 15 µM (active).

For `O=C(CS)NCCCCCC(=O)Nc1ccccc1`, the IC50 (protein: Schistosoma mansoni histone deacetylase 8, HDAC8, PDB entry 4cqf) was 50 µM (active).

`C[C@@H](O)[C@H](NC(=O)Cc1cc(Cl)cc(Cl)c1)C(=O)NCC(=O)NCC=N`: under “protein: Protease AVP8, PDB entry 4piq”, the IC50 was 0.08 µM (active).

With `CC(=O)Nc1cccc(C2=CC(C)N(O)c3ccccc32)c1` (stereo unspecified), the IC50 (protein: Bromodomain-containing protein 4, PDB entry 4meo) is 250 µM (active).

With `N=C1C(NS(=O)(=O)c2ccccc2)C(=O)NC(=O)N1Cc1ccccc1` (stereo unspecified), the IC50 (protein: Glucose-1-phosphate thymidylyltransferase (RmlA), PDB entry 3zlk) was 1.32 µM (active) and the IC50 (protein: Glucose-1-phosphate thymidylyltransferase (RmlA), PDB entry 4ASP) is 1.32 µM (active).

On to `C/C(=C\Cc1c(O)c(Cl)c(C)c(C=O)c1O)CC/C=C(\C)[C@H](C)O`, for which the IC50 (protein: Alternative oxidase, mitochondrial, PDB entry 3vva) is 0.00048 µM (active).

As for `CCc1nc(N)nc(N)c1-c1ccc(NCc2cc(F)cc(F)c2)cc1`, the IC50 (protein: human Renin, PDB entry 2g24) is 4 µM (active).

As to `N#Cc1csc(NC(=O)CN2C(=O)CCc3ccccc32)c1-c1ncn[nH]1`, under “protein: Mitogen-activated protein kinase 10, PDB entry 3rtp”, the half-maximal inhibitory concentration (IC50) is 0.007 µM (active).

`CC(C)C[C@H](NC(=O)[C@H](C)NC(=O)[C@H](CC(N)=O)NC(=O)[C@H](CCC(=O)O)NC(=O)[C@@H](NC(=O)[C@H](C)NC(=O)[C@@H](NC(=O)[C@H](Cc1cnc[nH]1)NC(=O)[C@@H](N)CO)C(C)C)C(C)C)C(=O)O`: where the note is “protein: HLA class I histocompatibility antigen, B-39 alpha chain, PDB entry 4o2e”, the concentration for half-maximal inhibition (IC50) is 0.01 µM (active).

As to H-HVAVENAL-OH, for the setting “protein: HLA class I histocompatibility antigen, B-39 alpha chain, PDB entry 4o2f”, the IC50 was 0.387 µM (active).

On to `O=C(CC[C@H](NC(=O)c1ccc(C#Cc2ccccc2)cc1)C(=O)NO)NCCCO`, for which, under “protein: UDP-3-O-[3-hydroxymyristoyl] N-acetylglucosamine deacetylase, PDB entry 4j3d”, the IC50 is 0.0053 µM (active).

As to `CCCCn1c(-c2c(C)ccc3[nH]ncc23)c[n+]2c3c(=O)[nH]c(=O)n(C)c3[nH]c12`, the IC50 (protein: EPH receptor A3, PDB entry 4gk4) was 0.014 µM (active).

Turning to H-AAAAAAA-OH, under “protein: Insulin-degrading enzyme(IDE), PDB entry 2jbu”, the IC50 was 400 µM (active).

With `COc1ccc2c(c1)C1=NN(C(=O)CO)[C@H](c3ccc(OC(F)(F)F)c(F)c3)[C@@H]1CC2`, the IC50 (protein: Receptor-interacting serine/threonine-protein kinase 1 (C34A, C127A, C233A, C240A mutation), PDB entry 4iti) was 0.44 µM (active).

On to `O=C(O)/C(S)=C/c1c(Cl)ccc(Cl)c1Cl`, for which the IC50 (protein: Beta-lactamase 2 BcII MBL, PDB entry 4tyt) was 0.02 µM (active).

Consider `CC(C)C[C@H](C[P+](O)(O)[C@@H](N)CCc1ccccc1)C(=O)N[C@@H](Cc1c[nH]c2ccccc12)C(N)=O`, for which the IC50 (protein: Endoplasmic reticulum aminopeptidase 2, PDB entry 4jbs) was 0.011 µM (active).

`O=C1NCc2ccc(Cl)cc21`: for the setting “protein: Chymase, PDB entry 4k5z”, the IC50 is 1000 µM (active).

On to `O=C(c1ccc(O)cc1)N1CCOCC1`, for which the half-inhibitory concentration (IC50) (protein: Heat shock protein HSP 90-alpha, PDB entry 4egh) is 550 µM (active).

For the molecule `N=Cc1ncc(C(=O)NCc2ccccc2)cn1`, the IC50 (protein: Protease AVP2, PDB entry 4pid) is 24 µM (active).

In the case of `Nc1nonc1C(=O)c1ccccc1`, for the setting “protein: Adenylate cyclase type 10 hsolAC, PDB entry 4oyi”, the IC50 is 19 µM (active).

Take `CCOC(=O)COc1cccc(C(=O)c2nonc2N)c1`: the IC50 (protein: Adenylate cyclase type 10 hsolAC, PDB entry 4oyb) is 1.6 µM (active).

For the molecule `Nc1nonc1C(=O)c1cccc(OCc2nc3ccccc3[nH]2)c1`, under “protein: Adenylate cyclase type 10 hsolAC, PDB entry 4oya”, the IC50 is 0.36 µM (active).

On to `COc1cccc(C(=O)c2nonc2N)c1`, for which the IC50 (protein: Adenylate cyclase type 10 hsolAC, PDB entry 4oym) was 11 µM (active).

With `CCCCn1cc[n+](CC(O)([P+](O)(O)O)[P+](O)(O)O)c1`, the IC50 (protein: Farnesyl pyrophosphate synthase, PDB entry 4ga3) is 0.03 µM (active).

`CCCCCCCCCCCCCCCn1cc[n+](CC([P+](O)(O)O)[P+](O)(O)O)c1`: the IC50 (protein: Squalene synthase, HsSQS, PDB entry 3wcl) was 0.26 µM (active) and the IC50 (protein: Squalene synthase, TcSQS, PDB entry 3wcg) was 0.14 µM (active).
